PubChem BioAssay (NCI)
This is part of a sample that, as a whole, favours compounds with a hit. Of some 79,000 tested, about 15% had one in any assay. Calls of active or inactive are those of the source. No stated cut-off is given here; in the data, active means growth inhibition above about 70%; inactive means the rest.

Experiments:
[1] = NCI Yeast Anticancer Drug Screen. Data for the rad50 strain (AID 155);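 further: 0% = growth of vehicle-only cultures of the same strain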; conditions: S. cerevisiae rad50 strain growth inhibition; at 50.0 µM; active compounds read high
How it was run: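 A DNA repair-deficient yeast mutant serves as the test organism; compound-induced growth inhibition is calculated against vehicle-treated cells.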

[2] = NCI Yeast Anticancer Drug Screen. Data for the mec2-1 strain (AID 157); conditions: S. cerevisiae mec2-1 strain, at 50.0 µM, active compounds read high
How it was run: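 Using mec2-1 yeast: add compound, measure growth, express inhibition versus vehicle-treated cultures.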

[3] = NCI Yeast Anticancer Drug Screen. Data for the sgs1 mgt1 strain (AID 161);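 further: 0% = growth of cultures given vehicle only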; conditions: S. cerevisiae sgs1 mgt1 strain, at 50.0 µM, active compounds read high
How it was run: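 Percent growth inhibition was derived by comparing compound-exposed mutant yeast with vehicle-exposed cultures. The strain carries alterations in DNA damage repair.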

[4] = NCI Yeast Anticancer Drug Screen. Data for the cln2 rad14 strain (AID 165);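 further: 0% = growth equal to vehicle treated cultures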; conditions: S. cerevisiae cln2 rad14 strain, at 50.0 µM, active compounds read high
How it was run: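 Yeast strain cln2 rad14, bearing defects in cell cycle control and DNA repair, serves as the test system; values reflect growth inhibition compared with vehicle.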

[5] = NCI Yeast Anticancer Drug Screen. Data for the bub3 strain (AID 167); conditions: S. cerevisiae bub3 mutant strain, at 50.0 µM, active compounds read high
How it was run: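 Inhibition values come from growth of compound-treated mutant yeast normalised to vehicle-treated controls.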

[6] = NCI Yeast Anticancer Drug Screen. Data for the mlh1 rad18 strain (AID 175); conditions: S. cerevisiae mlh1 rad18 strain growth inhibition; at 50.0 µM; active compounds read high
How it was run: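 Steps: expose repair-defective yeast to compound; measure growth; express inhibition against vehicle-treated controls.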

Measured: growth inhibition

C1=NC(c2ccccc2)=CN(C2CCCCC2)C1(c1ccccc1)C1CCCCC1 (stereo unspecified)
active: [1] 97.1% | [2] 96.5% | [3] 97.2% | [4] 94.6% | [5] 95.7% | [6] 96.5%

O=C1NC2(CCCC2)C(=O)N2CCCC12 (stereo unspecified)
inactive: [1] -8.65% | [2] -17.6% | [3] 17.7% | [4] -5.75% | [5] 0.3% | [6] 27.2%

CCC(CC)(C(=O)O)C(=O)O
inactive: [1] 34.1% | [2] 9.3% | [3] -3.35% | [4] -33.2% | [5] 12.7% | [6] 5.8%

CC(C)C1NC(=O)[C@H](C)OC(=O)[C@@H](C(C)C)NC(=O)[C@@H](C)OC(=O)C(C(C)C)NC(=O)[C@H](C)OC1=O (stereo partly specified)
inactive: [1] -36.7% | [2] -2.15% | [3] -17.1% | [4] 14.9% | [5] 2.85% | [6] -10.2%

CCOC(=O)[n+]1c(C)ccc2ccccc21
inactive: [1] -20% | [2] -10.9% | [3] -9.55% | [4] -23.8% | [5] 11% | [6] -13.8%

CN(C)CCOC(=O)c1cccc(CCl)c1
inactive: [1] 15.9% | [2] 6.3% | [3] 5.75% | [4] 44.4% | [5] 25.4% | [6] 7.95%

CCCC1c2c(ccc3ccccc23)Oc2ccc3ccccc3c21
inactive: [1] -36.1% | [2] 2.4% | [3] -19.6% | [4] -2% | [5] -13.7% | [6] -1.35%

CSc1nc2c(c(O)c(C)c(=O)n2C2OCC(OC(C)=O)C(OC(C)=O)C2OC(C)=O)c(=O)n1C (stereo unspecified)
inactive: [1] 10.6% | [2] -26.5% | [3] -15.7% | [4] 2.9% | [5] 2.2% | [6] -1.3%

COc1ccc(OC)c2cc(C3(C)SCCCS3)ccc12
inactive: [1] -9% | [2] 9.35% | [3] 19.2% | [4] 15.3% | [5] 13.2% | [6] -12.2%

CC(C)c1cccc(C(C)C)c1NC1=CC(=O)C(=O)c2ccccc21
inactive: [1] -7.25% | [2] 14.4% | [3] -16.8% | [4] -0.2% | [5] 4.85% | [6] -7.85%

F[B-](F)(F)[NH2+]c1ccc(-c2ccc([NH2+][B-](F)(F)F)c(Cl)c2)cc1Cl
inactive: [1] 35.1% | [2] 8.15% | [3] 42.3% | [4] 38% | [5] 19.9% | [6] 10.7%

COc1ccc2[nH]cc(CN3CCC(CO)(c4ccccc4)CC3)c2c1
inactive: [1] 13.4% | [2] 1.2% | [3] -16.4% | [4] 6.9% | [5] 5.95% | [6] 3.55%

CCNCc1ccccc1
inactive: [1] -18.2% | [2] -0.25% | [3] -22.1% | [4] -66.5% | [5] -10.9% | [6] -18.8%

Cc1cccc(NC(=O)CSc2nnc(Cc3ccccc3)o2)c1
inactive: [1] -28.1% | [2] -16.3% | [3] -15.1% | [4] -39.2% | [5] -36.7% | [6] -28.2%

CN(C)c1ccc(/C=C(\C#N)c2ccccc2Br)cc1
inactive: [1] 0.15% | [2] -10.5% | [3] 15.7% | [4] -28.2% | [5] 29.6% | [6] 3.95%

NC(=O)c1cnn(CCO)c1N
inactive: [1] 0.2% | [2] -3.35% | [3] 2.55% | [4] -15.6% | [5] 2.85% | [6] 12.6%

COC(=O)c1cc(C(=O)OC)cc([N+](=O)[O-])c1
inactive: [1] -6.4% | [2] -21.9% | [3] 8.75% | [4] 20.4% | [5] -38.5% | [6] 0.05%

O=C1OCC2CC1C(=O)O2 (stereo unspecified)
inactive: [1] -7.65% | [2] 0.3% | [3] 5.95% | [4] 4.7% | [5] -3.6% | [6] 6.65%

CC1(CO)CCCC1NCCNC1CCCC1(C)CO (stereo unspecified)
inactive: [1] 8.6% | [2] -6.7% | [3] 3.35% | [4] 10.3% | [5] -27.9% | [6] 15.5%

CC(=O)OCC(C)Cc1ccccc1 (stereo unspecified)
inactive: [1] 6.35% | [2] 13.8% | [3] -0.25% | [4] 8.2% | [5] 1.9% | [6] -2.25%

O=[N+]([O-])c1ccc(SC2OC(CO)C(O)C(O)C2O)c([N+](=O)[O-])c1 (stereo unspecified)
inactive: [1] 2.05% | [2] 29.4% | [3] 3.95% | [4] -14.2% | [5] -5.35% | [6] 20.8%

COc1ccc(CCn2cnn3c(=O)c4ccccc4nc3c2=O)cc1OC
inactive: [1] -24% | [2] -29.9% | [3] -9.1% | [4] -0.8% | [5] -17.4% | [6] -20.9%

c1csc(-c2cc(-c3ccsc3)c(-c3ccsc3)s2)c1
inactive: [1] -37.5% | [2] -48.4% | [3] -33.6% | [4] -5.35% | [5] -15.9% | [6] -8.6%

CCCCC(CC)C1OCC(O)CO1 (stereo unspecified)
inactive: [1] 8.8% | [2] 3.3% | [3] 2.55% | [4] 5.1% | [5] -13.2% | [6] -14.3%

N=c1nc2n(cc1F)[C@@H]1O[C@H](CO)[C@@H](O)[C@@H]1O2
inactive: [1] 13.4% | [2] -3.75% | [3] 4.3% | [4] 8.55% | [5] 12.6% | [6] -12.2%

Cn1c(N(CCO)CCO)cnc1[N+](=O)[O-]
inactive: [1] 11.7% | [2] 8.8% | [3] -21.8% | [4] -16.4% | [5] -17.6% | [6] -4.8%

S=c1ccc2ccccc2[nH]1
inactive: [1] -16.9% | [2] -8.15% | [3] -0.75% | [4] -13% | [5] -16.1% | [6] -13.8%

C/C=C/C(=O)OCCOc1ccccc1-c1ccccc1
inactive: [1] 15.5% | [2] 16.3% | [3] 4.35% | [4] -16.3% | [5] 25.2% | [6] 20.1%

CCCC[N+](C)(C)CC[N+](C)(C)CCCC
inactive: [1] 4.25% | [2] -14.9% | [3] -10% | [4] -36.3% | [5] -1.4% | [6] -16.2%

Cc1ccc([N+](=O)[O-])cc1NC(=O)Oc1cc(=O)oc2ccccc12
inactive: [1] 3.2% | [2] 6.8% | [3] -6.9% | [4] -18.1% | [5] 1.7% | [6] -0.75%

N#CCCNCCNCCC#N
inactive: [1] -30.8% | [2] -2.25% | [3] -18.1% | [4] -68.2% | [5] -26.1% | [6] -26.4%

O=C(CC(=O)N1N=C(N(c2ccccc2)c2ccccc2)CC1c1ccccc1)Nc1ccccc1 (stereo unspecified)
inactive: [1] 17.1% | [2] 6.4% | [3] -2.1% | [4] 8.3% | [5] -0.35% | [6] 0.1%

Nc1ccc(F)c([N+](=O)[O-])c1
inactive: [1] -6.05% | [2] 0.65% | [3] -1.6% | [4] -23.6% | [5] -1.55% | [6] -1.2%

CCN(CC)CCC(O)(Cc1ccccc1)c1cccc(Cl)c1 (stereo unspecified)
inactive: [1] 21.6% | [2] 7.95% | [3] 5.75% | [4] -67.5% | [5] 16.6% | [6] 21.4%

C=CCCC12CCCC(=O)C1Sc1ccc3ccccc3c12 (stereo unspecified)
inactive: [1] 9.8% | [2] -3.85% | [3] 11.3% | [4] 10.8% | [5] 35.3% | [6] 7.15%

CC[N+](C)(CC)CCOC(C)=O
inactive: [1] 8.55% | [2] -12.1% | [3] -5.95% | [4] 11.2% | [5] -6.5% | [6] 8.3%

CC12CCC3[C@@H](CC3(C)C)C(O)(CCC1=O)C2 (stereo partly specified)
inactive: [1] -10.4% | [2] -9.35% | [3] -10.8% | [4] -23.9% | [5] -5.35% | [6] -57.1%

N#CNc1nc(N)cc(=O)[nH]1
inactive: [1] -4.65% | [2] -23.6% | [3] -2.45% | [4] 3% | [5] -27.1% | [6] 11.2%

COC(=O)C1=NOC(Cc2ccccc2)C1 (stereo unspecified)
inactive: [1] 10.3% | [2] 6.95% | [3] 0.15% | [4] -35.4% | [5] 6.45% | [6] -4.85%

CCC(C(=O)O)C1=CCCc2c(C)ccc(C)c21 (stereo unspecified)
inactive: [1] 23.6% | [2] 13.2% | [3] 21.6% | [4] 25.3% | [5] 11.7% | [6] 23.2%

CC(C)=CC(Cc1ccccc1)S(=O)(=O)c1nc2ccccc2s1 (stereo unspecified)
inactive: [1] 8.8% | [2] 33.4% | [3] 12.1% | [4] 9.4% | [5] 31.2% | [6] -16.9%
